Among the data in PubChem BioAssay are composite z-score and z-score values, retold here.

A short description of assay [1]: small molecules captured by biotinylated probe aFSTL3 – biochemical, small-molecule microarray, fluorescence 635/667, stem cell growth factor project, primary screen (AID 1064).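 Note: measures binding of the biotinylated anti-FSTL3 antibody to printed compounds.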 The conditions noted are these: higher = more signal.
Assay [2] in a line: binders from COS7 lysate, DM2A8 probe, primary screen, torsin A project, cell lysate, small-molecule microarray, fluorescence 635/667 (AID 1065). The following applies: higher = more signal, COS7 lysate expressing mutant human TOR1A.
A short description of assay [3]: small molecules captured by biotinylated probe aFGF2 – biochemical, small-molecule microarray, fluorescence 635/667, stem cell growth factor project, primary screen (AID 1067).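 Note: measures binding of biotinylated aFGF2 protein to printed compounds on slides; z-score merges feature fluorescence and signal-to-noise across triplicate slides.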 The conditions noted are these: higher = more signal.
The nature of assay [4]: small molecules captured by biotinylated probe aFGF10 – biochemical, small-molecule microarray, fluorescence 635/667, stem cell growth factor project, primary screen (AID 1071).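 Note: score merges 667 nm spot intensity and signal to noise from triplicate slides.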 The following applies: higher = more signal.
For assay [5], the target named is Neurogenic locus notch homolog protein 2 (Homo sapiens) (UniProt Q04721). As to the kind of experiment: small molecules binding Notch2 protein – biochemical, small-molecule microarray, 635 nm fluorescence, stem cell growth factors, primary screen (AID 1073). The following applies: higher = more signal.
Assay [6] has as its target Pro-neuregulin-1, membrane-bound isoform (Homo sapiens) (UniProt Q02297). Nature of the assay: small molecules binding neuregulin-1 protein – biochemical, small-molecule microarray, fluorescence 635/667, psychiatric disease protein project, primary screen (AID 1075).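 Note: score combines 667 nm spot fluorescence with signal to noise.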 The following applies: NRG1 binding, 635 nm fluorescence, higher = more signal.
Assay [7] relates to Neuregulin-1 EGF-like domain. Nature of the assay: small molecules binding NRG1 EGF domain – biochemical, small-molecule microarray, 635 nm fluorescence, primary screen (AID 1081).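 Note: binding of the protein to compounds printed on small-molecule microarray slides.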 The conditions noted are these: higher = more signal.
A short description of assay [8]: FRG1 expression reporter modulators in myotubes – cell-based, C2C12 myotubes, firefly/Renilla luciferase, luminescence, FRG1 inhibition for FSHD, primary screen (AID 1084). The conditions noted are these: FRG1 promoter luciferase, higher = more signal, called active from +8 up or from −8 down.
Assay [9] is described as follows: small molecules captured by biotinylated probe aFST – biochemical, small-molecule microarray, fluorescence 635/667, stem cell growth factor project, primary screen (AID 1086).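 Note: score merges 667 nm fluorescence with signal-to-noise of each printed compound spot.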 The conditions noted are these: higher = more signal.
Assay [10] is described as follows: binders of probe aHhip on microarray, primary screen, stem cell growth factor project, biochemical, small-molecule microarray, fluorescence 635/667 (AID 1087).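 Note: score merges spot fluorescence at 667nm with spot signal to noise ratio.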 The following applies: higher = more signal.
Assay [11] deals with PRMT1 (protein arginine N-methyltransferase 1). Nature of the assay: small molecules binding arginine methyltransferase PRMT1 – biochemical, small-molecule microarray, 635 nm fluorescence, primary screen (AID 1088).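 Note: binding of Prmt1 protein to compounds spotted on small-molecule microarray slides.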 The following applies: higher = more signal.
Assay [12] can be described thus: growth effects on S. cerevisiae YJM789 – YJM789 clinical isolate, OD600, 24 h, basal, primary screen (AID 1089).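 Note: growth of clinical yeast isolate S. cerevisiae YJM 789 seeded 1000 cells per well; test concentration not given here.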 The following applies: higher = more signal, called active from +8 up or from −8 down.
Assay [13] can be described thus: S. pombe growth modifiers, basal conditions – strain 972, OD600, 24 h, no modulator, primary screen (AID 1090).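 Note: basal condition with compound alone and no growth modifier present; test concentration not given here.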 The conditions noted are these: S. pombe 972 growth, higher = more signal, called active from +8 up or from −8 down.
Assay [14] can be described thus: budding yeast growth modifiers under rapamycin – strain BY4716, OD600, 96 h, primary screen (AID 1091). Note: test concentration not given here. The following applies: S. cerevisiae BY4716 + rapamycin, higher = more signal, called active from +8 up or from −8 down.
Assay [15] addresses Torsin-1A-interacting protein 2 (Homo sapiens) (UniProt Q8NFQ8). As to the kind of experiment: small molecules binding lysate-expressed LULL1 – cell lysate, human LULL1 lysate, 635/667 nm fluorescence, primary screen (AID 1092).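 Note: probe is lysate of COS7 cells overexpressing human LULL1; score merges per-feature 667 nm fluorescence with signal-to-noise.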 The following applies: small-molecule microarray, hLULL1 lysate binding, 635 nm fluorescence; higher = more signal.
Assay [16] can be described thus: optical density change of DRC41 E. coli – strain DRC41, OD650, 24 h, E. coli filamentation project, primary screen (AID 1093).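 Note: MC1000 strain lacking acrAB efflux and sulA so SOS filamentation is blocked; test concentration not given here.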 The following applies: E. coli DRC41 growth, higher = more signal, called active from +8 up or from −8 down.
A short description of assay [17]: probe aLefty2 binding to arrayed compounds – biochemical, biotinylated probe, 635/667 nm fluorescence, primary screen (AID 1094).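 Note: score merges spot fluorescence near 667 nm with spot signal-to-noise ratio.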 The following applies: small-molecule microarray, higher = more signal.
Assay [18] has as its system Noggin (protein binding on small-molecule microarray). As to the kind of experiment: small molecules binding Noggin protein – biochemical, 635/667 nm fluorescence, primary screen (AID 1095).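 Note: score merges 667 nm feature fluorescence with signal to noise over triplicate slides.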 The conditions noted are these: 635 nm fluorescence, higher = more signal.
For assay [19], the target named is Neurogenic locus notch homolog protein 3 (Homo sapiens) (UniProt Q9UM47). Nature of the assay: small molecules binding NOTCH3 protein – biochemical, 635/667 nm fluorescence, primary screen (AID 1096). The following applies: small-molecule microarray, 635 nm fluorescence, higher = more signal.
A short description of assay [20]: probe aEGFR binding to arrayed compounds – biochemical, biotinylated probe, 635/667 nm fluorescence, primary screen (AID 1097).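 Note: probe is a biotinylated anti-EGFR antibody binding compounds printed on slides; score combines fluorescence near 667 nm and signal to noise of each spot.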 The following applies: small-molecule microarray, higher = more signal.

The source made the active and inactive calls.

Sequence of Pro-neuregulin-1, membrane-bound isoform (Homo sapiens) (Q02297 whole entry, looked up, the tested form may be a part, canonical isoform): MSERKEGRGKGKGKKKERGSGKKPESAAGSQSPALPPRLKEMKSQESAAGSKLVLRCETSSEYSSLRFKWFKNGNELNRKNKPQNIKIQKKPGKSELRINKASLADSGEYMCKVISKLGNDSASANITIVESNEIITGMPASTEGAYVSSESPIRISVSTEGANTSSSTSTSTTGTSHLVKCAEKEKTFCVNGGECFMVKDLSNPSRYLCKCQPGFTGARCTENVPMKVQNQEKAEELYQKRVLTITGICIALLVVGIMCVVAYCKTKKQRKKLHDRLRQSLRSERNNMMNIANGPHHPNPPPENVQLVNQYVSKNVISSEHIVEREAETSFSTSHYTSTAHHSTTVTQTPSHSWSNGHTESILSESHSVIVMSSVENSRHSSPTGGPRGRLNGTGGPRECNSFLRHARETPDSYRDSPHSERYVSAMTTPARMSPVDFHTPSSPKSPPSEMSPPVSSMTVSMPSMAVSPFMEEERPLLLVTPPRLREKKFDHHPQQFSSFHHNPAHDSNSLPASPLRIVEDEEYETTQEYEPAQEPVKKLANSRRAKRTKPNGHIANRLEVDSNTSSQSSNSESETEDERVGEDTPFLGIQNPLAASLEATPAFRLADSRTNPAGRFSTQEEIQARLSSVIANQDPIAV
Sequence of Torsin-1A-interacting protein 2 (Homo sapiens) (Q8NFQ8 whole entry, looked up): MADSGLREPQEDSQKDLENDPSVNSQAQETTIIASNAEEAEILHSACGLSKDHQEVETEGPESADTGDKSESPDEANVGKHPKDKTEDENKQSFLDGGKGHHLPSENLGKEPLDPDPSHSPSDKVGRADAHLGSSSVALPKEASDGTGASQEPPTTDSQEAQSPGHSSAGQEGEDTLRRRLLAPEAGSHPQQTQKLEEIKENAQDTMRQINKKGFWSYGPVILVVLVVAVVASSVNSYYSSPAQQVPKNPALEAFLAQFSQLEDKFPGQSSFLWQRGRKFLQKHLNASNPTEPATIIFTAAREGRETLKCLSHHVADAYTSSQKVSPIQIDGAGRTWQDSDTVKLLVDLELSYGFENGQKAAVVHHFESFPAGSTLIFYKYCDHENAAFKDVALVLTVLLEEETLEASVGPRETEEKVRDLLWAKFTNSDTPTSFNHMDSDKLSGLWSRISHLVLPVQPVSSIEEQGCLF
Sequence of Neurogenic locus notch homolog protein 3 (Homo sapiens) (Q9UM47 whole entry, looked up): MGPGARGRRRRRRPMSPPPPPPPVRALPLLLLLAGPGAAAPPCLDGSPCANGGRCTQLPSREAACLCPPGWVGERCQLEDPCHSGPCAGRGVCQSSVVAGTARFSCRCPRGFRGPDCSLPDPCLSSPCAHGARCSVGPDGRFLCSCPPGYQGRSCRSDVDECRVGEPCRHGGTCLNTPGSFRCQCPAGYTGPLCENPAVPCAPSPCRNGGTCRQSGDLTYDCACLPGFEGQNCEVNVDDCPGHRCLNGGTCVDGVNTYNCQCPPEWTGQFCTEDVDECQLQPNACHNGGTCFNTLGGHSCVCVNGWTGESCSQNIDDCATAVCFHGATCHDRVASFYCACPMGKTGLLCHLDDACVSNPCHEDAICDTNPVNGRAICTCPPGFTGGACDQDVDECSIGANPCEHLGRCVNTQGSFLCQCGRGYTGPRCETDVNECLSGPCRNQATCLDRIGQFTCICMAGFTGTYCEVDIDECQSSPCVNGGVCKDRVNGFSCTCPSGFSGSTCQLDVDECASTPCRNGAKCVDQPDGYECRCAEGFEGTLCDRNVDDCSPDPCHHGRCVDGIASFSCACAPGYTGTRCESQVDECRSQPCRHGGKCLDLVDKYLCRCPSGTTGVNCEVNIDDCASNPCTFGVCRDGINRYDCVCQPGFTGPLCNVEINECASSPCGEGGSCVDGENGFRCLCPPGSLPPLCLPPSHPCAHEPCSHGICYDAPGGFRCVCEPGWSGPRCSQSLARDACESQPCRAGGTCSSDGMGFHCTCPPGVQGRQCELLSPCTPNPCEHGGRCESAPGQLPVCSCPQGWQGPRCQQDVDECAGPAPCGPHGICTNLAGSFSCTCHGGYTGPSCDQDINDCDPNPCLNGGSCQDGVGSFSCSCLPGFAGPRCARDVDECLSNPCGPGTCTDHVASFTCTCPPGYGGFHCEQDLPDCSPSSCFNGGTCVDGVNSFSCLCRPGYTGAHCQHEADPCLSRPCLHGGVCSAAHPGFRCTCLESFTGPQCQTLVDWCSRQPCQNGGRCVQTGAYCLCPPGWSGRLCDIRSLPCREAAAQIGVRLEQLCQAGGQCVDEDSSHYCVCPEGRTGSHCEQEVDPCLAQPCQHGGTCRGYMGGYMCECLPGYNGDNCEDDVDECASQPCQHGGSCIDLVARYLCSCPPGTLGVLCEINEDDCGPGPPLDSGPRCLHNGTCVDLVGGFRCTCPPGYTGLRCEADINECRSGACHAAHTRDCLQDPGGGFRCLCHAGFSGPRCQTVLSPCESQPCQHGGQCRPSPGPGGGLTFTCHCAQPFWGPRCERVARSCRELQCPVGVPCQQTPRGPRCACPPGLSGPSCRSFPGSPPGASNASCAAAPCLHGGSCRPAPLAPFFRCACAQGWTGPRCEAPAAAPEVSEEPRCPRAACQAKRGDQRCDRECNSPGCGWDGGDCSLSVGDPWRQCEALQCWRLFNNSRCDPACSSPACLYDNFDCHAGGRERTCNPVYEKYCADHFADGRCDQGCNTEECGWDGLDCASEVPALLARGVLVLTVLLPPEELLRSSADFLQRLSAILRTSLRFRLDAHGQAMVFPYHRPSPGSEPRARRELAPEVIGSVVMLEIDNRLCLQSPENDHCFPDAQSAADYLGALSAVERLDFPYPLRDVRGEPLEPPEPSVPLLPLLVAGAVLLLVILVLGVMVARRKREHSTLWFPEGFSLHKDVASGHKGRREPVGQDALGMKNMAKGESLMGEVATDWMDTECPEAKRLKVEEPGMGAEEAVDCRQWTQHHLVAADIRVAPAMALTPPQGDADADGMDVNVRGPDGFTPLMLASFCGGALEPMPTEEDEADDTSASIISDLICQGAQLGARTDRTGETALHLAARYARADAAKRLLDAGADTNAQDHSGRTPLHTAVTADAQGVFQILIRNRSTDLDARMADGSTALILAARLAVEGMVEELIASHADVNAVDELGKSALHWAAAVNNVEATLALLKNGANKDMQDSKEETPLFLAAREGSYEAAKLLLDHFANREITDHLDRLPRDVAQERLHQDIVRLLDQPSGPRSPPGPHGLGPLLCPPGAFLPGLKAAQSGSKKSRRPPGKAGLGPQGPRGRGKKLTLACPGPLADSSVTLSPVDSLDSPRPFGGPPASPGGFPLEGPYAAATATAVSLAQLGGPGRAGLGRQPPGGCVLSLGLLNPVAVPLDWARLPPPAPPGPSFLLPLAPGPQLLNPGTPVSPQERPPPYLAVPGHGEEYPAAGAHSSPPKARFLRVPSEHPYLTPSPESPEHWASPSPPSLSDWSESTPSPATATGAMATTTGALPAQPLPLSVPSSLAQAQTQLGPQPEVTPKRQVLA

As to `NC(=O)NCC#Cc1ccc2c(c1)[C@]1(C(=O)N2)[C@H](C(=O)NC[C@H](O)c2ccccc2)[C@H]2C(=O)O[C@H](c3ccccc3)[C@H](c3ccccc3)N2[C@@H]1c1ccc(O)cc1`, the composite z-score in assay [1] was -0.261; in assay [2], 0.362; in assay [3], 0.337; in assay [4], 0.896; in assay [5] it was 0.857; in [6], 1.38. In addition, the composite z-score in assay [7] is 0.983; in assay [9], 0.077; in assay [10], 0.356; in assay [11], 1.39; in assay [15], 2.9; in assay [17], 0.138. The composite z-score in [18] turned out to be 1.27; in assay [19], 1.13; in assay [20] it was 0.151. Also, the z-score was 1.11 (inactive) in [8]; 1.94 (inactive) in [12]; 1.06 (inactive) in [13]; 3.72 (inactive) in [14]; -0.412 (inactive) in assay [16].

Consider `C=CCN1C(=O)[C@]2(O[C@H](CCO)[C@@H]([Si](C)(C)c3ccc(OC)cc3)[C@@H]2C)c2cc(NC(=O)[C@H](C)O)ccc21`, for which the composite z-score was -0.561 in assay [1]; 0.363 in assay [2]; -0.0158 in assay [3]; 1.08 in assay [4]; 0.327 in assay [5]; 1.35 in assay [6]. The composite z-score in assay [7] was 1.2; in [9], -0.412; in assay [10] it was -0.216; in assay [11], 1.53; in [15], 2.77; in assay [17], -0.166. Also, the composite z-score in [18] was 0.392; in assay [19], 1.02; in assay [20], -0.151. Also, the z-score is -3.94 (inactive) in [8]; 0.83 (inactive) in [12]; -0.759 (inactive) in [13]; 1.31 (inactive) in assay [14]; 0.64 (inactive) in [16].

Turning to `CCN(CC)c1ccc(N2CC=CC34O[C@@H]5/C=C\CCCOC(=O)C5[C@H]3C(=O)N(C(CO)C(C)C)[C@@H]4C2=O)cc1` (stereo not given in full), the composite z-score in assay [1] was 0.0964; in assay [2], -1.2; in assay [3], -0.159; in [4], -0.381; in [5], -0.686; in assay [6], 1.78. The composite z-score in [7] was 0.897; in assay [9], -0.406; in assay [10], 0.0142; in assay [11], 0.0395; in assay [15], 2.03; in assay [17] it was -0.168. Also, the results for the composite z-score in assay [18], in [19] and in assay [20] were -0.708, -0.0981 and -0.198, respectively. In addition, the z-score is 0.455 (inactive) in assay [8]; 0.803 (inactive) in [12]; -0.193 (inactive) in [13]; -0.0204 (inactive) in assay [14]; -0.309 (inactive) in assay [16].

In the case of `COCCOC(=O)N1C(=O)[C@@]2(c3cc(C#CCC(C(=O)OC)C(=O)OC)ccc31)[C@H](c1ccccc1OCCO)N1[C@H](c3ccccc3)[C@H](c3ccccc3)OC(=O)[C@H]1[C@@H]2C(=O)N1CCc2cc(OC)c(OC)cc2C1`, the composite z-score in assay [1] was -0.257; in assay [2] it was 0.007; in [3] it was -0.126; in [4], 0.319; in assay [5], 1.46; in assay [6], 1.09. Also, the composite z-score in assay [7] was 1.27; in assay [9] it was 0.638; in [10] it was -0.0655; in assay [11], 1.56; in assay [15] it was 2.42; in [17], -0.0373. For the same compound, the composite z-score in [18] worked out at 1.64; in [19] it was 0.729; in assay [20], 0.0637. Moreover, the z-score in assay [8] was -0.285 (inactive); in [12] it was 0.502 (inactive); in [13], 0.979 (inactive); in assay [14], 3.89 (inactive); in assay [16] it was 1.92 (inactive).

Turning to `O=C1O[C@@H](c2ccccc2)[C@@H](c2ccccc2)N2[C@@H](c3ccc(O)cc3)[C@]3(C(=O)Nc4ccc(C#CC5=CCCCC5)cc43)[C@@H](C(=O)O)[C@H]12`, the composite z-score in [1] is 0.638; in assay [2] it was 1.56; in [3] it was -0.0908; in assay [4] it was 0.725; in assay [5], 0.798; in assay [6] it was 1.2. Besides, the composite z-score in assay [7] stood at 1.14; in [9] it was 0.437; in [10], 0.0274; in assay [11] it was 1.53; in [15], 2.86; in assay [17], 0.246. Moreover, the composite z-score in assay [18] is 0.878; in [19], 0.925; in [20], -0.0315. The z-score was -0.611 (inactive) in assay [8]; -2.6 (inactive) in assay [12]; -3.2 (inactive) in assay [13]; -2.21 (inactive) in assay [14]; 3.68 (inactive) in assay [16].
